# Screening data deposited in PubChem BioAssay by National Center for Advancing Translational Sciences (NCATS).
# POLH inh – qHTS for Inhibitors of Polymerase Eta | Potency, µM (titrated, usually from 114 µM), without a hit: top-dose activity change, negative = inhibition, actives largely listed as inhibitors | AID 588591, 2011 | recombinant Pol eta, fluorescent DNA replication assay | DNA polymerase eta (Homo sapiens), Q9Y253 | 1.2% of 390,000 active; note: potency is the fitted concentration of half-maximal effect; % is set by controls: 0 for no effect and ±100 for the full control effect
#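 Pol eta (10 nM) was preincubated with compounds for 15 min at room temperature, after which fluorescent replication substrate (50 nM final) was added to start the reaction. Fluorescence was read kinetically at 0 and 10 min.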
# ALOX12 inh – Primary qHTS assay for inhibitors of human arachidonate 12S-lipoxygenase (ALOX12): Round 2 | purified 12hLO, xylenol orange hydroperoxide absorbance | Potency, µM (highest dose often 108 µM), inactives show top-dose activity change, negative = inhibition, most hits filed as inhibitors | 1.1% of 580,000 active | AID 1671190, 2021; note: potency is the fitted concentration of half-maximal effect; % is set by controls: 0 for no effect and ±100 for the full control effect
#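 Purified human 12hLO at 150 nM in 25 mM Hepes, 0.01% Triton X-100, pH 7.0, preincubated 15 min at room temperature with compound. Reaction started with 40 uM arachidonic acid, 30 min at room temperature. Hydroperoxide measured by Fe-xylenol orange, 573/405 nm absorbance ratio.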
# POLK inh – qHTS for Inhibitors of Polymerase Kappa; DNA polymerase kappa (Homo sapiens), Q9UBT6; purified Pol kappa, fluorescent DNA synthesis assay, 10 min; Potency, µM (doses to about 107 µM), without a hit: at the highest dose activity, negative = inhibition, usual class: inhibitors; 0.53% of 400,000 active; note: potency is the fitted concentration of half-maximal effect; % is set by controls: 0 for no effect and ±100 for the full control effect
#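 10 nM Pol kappa preincubated 15 min at room temperature with compounds, then reaction started with substrate at 50 nM final. Fluorescence read kinetically at 0 and 10 min; buffer-only wells served as negative control.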
# POLI inh – qHTS for Inhibitors of Polymerase Iota | DNA polymerase iota (Homo sapiens), Q9UNA4 | Pol iota fluorescent replication assay, 10 min | Potency, µM (highest dose often 115 µM), for the others: at the highest dose activity, negative = inhibition, actives largely listed as inhibitors | 1% of 390,000 active | AID 588590, 2011; note: potency is the fitted concentration of half-maximal effect
# Target sequence (Q9UNA4 whole entry, looked up): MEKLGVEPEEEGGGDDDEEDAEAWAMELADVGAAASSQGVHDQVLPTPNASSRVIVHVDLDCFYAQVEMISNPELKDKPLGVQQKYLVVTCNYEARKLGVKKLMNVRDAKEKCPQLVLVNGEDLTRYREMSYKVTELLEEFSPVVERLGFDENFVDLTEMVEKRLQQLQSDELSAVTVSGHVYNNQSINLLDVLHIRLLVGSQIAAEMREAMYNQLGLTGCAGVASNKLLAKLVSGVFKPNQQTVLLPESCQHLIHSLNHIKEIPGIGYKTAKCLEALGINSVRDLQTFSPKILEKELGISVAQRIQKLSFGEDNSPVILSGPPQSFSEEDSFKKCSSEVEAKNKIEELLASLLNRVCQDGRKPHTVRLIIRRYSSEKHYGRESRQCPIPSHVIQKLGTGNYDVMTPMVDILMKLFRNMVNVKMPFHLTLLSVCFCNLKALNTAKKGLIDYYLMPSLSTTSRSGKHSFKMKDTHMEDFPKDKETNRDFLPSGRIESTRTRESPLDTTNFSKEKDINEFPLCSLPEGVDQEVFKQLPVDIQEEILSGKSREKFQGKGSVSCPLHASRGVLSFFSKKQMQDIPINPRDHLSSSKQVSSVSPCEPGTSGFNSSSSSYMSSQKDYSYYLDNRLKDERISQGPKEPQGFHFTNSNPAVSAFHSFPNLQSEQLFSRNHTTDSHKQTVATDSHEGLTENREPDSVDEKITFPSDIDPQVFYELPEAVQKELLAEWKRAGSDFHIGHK
#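 Pol iota at 10 nM preincubated 15 min with compounds at room temperature; reaction started with fluorescent substrate, 50 nM final. Fluorescence read kinetically at 0 and 10 min; buffer-only wells as negative control.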
# POLB inh – qHTS Assay for Inhibitors of DNA Polymerase Beta; Potency, µM (series often up to 114 µM), for inactives: at the top dose activity change, negative = inhibition, usual class: inhibitors; P06746; Pol beta primer extension/strand displacement, fluorescence kinetic; 1.3% of 340,000 active; note: potency is the fitted concentration of half-maximal effect; % is set by controls: 0 for no effect and ±100 for the full control effect
#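 Human Pol beta at 10 nM; strand-displacement substrate 50 nM final. Compound exposure 15 min at room temperature before start, reaction 10 min at room temperature.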
# PI5P4Ka inh – qHTS for Inhibitors of phosphatidylinositol 5-phosphate 4-kinase (PI5P4K); 1.2% of 330,000 active; PI5P4Kalpha enzyme, ADP-Glo luminescence, 60 min; stronger effect = lower value; max response, %; active = max response of -50% or lower; inconclusive = between -30% and -50%; inactive = -30% or higher; note: value at the top dose of about 77 µM; % is set by controls: 0 for no effect and ±100 for the full control effect
#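 Enzyme plus substrate dispensed, test compounds pinned in, then ATP (5 microM final) added. After 60 min at RT, ADP-Glo reagent 1 for 45 min and reagent 2 for 30 min preceded luminescence imaging.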
# Starred values were filed as active, the others as inactive; i = inactive; ? = inconclusive; / = no result shown; [ ] = another dose, or the depositor's remark. Only some compounds are listed: those with a hit (about 2.9% of all), similar ones and a draw of the others. Unless noted, calls come from the whole dose curve; as a rule, active = well fitted inhibition curve with a large enough effect; inconclusive = small, poorly fitted or top-dose-only effect, or another doubt; inactive = no such curve, though single readings can be large or run the other way.
SMILES,POLH inh,ALOX12 inh,POLK inh,POLI inh,POLB inh,PI5P4Ka inh
O=c1cc(O)c2sc(Nc3ccc(F)c(Cl)c3)nc2[nH]1,-12%,?,-2%,43%,56µM*,-69*
Cc1ccc(C2(SCC(N)C(=O)O)c3ccccc3-c3ccccc32)cc1 (centres undefined),22µM*,?,?,?,/,-19
CCS(=O)(=O)c1ccc2oc(Nc3cccc(OC)c3)nc2c1,-12%,5%,-5%,-10%,35µM*,/
COc1ccccc1NC(=O)Cc1csc(NC(=S)Nc2ccccc2)n1,-19%,18µM*,-27%,9%,8%,/
CN(C)S(=O)(=O)c1cccc(NC(=O)C2Cc3ccccc3CN2C(=O)c2ccco2)c1 (centres undefined),?,?,-32%,35µM*,?,?
CN(C)c1ccc(CNC(=O)c2ccc3nc(Cc4ccccc4)oc3c2)cc1,-11%,-25%,-12%[60.1 µM],28µM*,0%,/
COc1ccc(/C=C2\SC(=S)N(CCC(=O)Nc3ccccc3C(=O)O)C2=O)cc1,-3%,0%,-7%,?,8%,-8
CN1N=C(C(C)(C)C)CC1=O,-14%,0%,3%,4µM*,4%,1
Cc1c(-c2ccccc2)c(=O)oc2cc(OCC(=O)OC(C)C)ccc12,/,10%,/,/,/,/
O=C1CC[C@]2(C(=O)NCc3ccccn3)CCCC[C@H]2N1CCc1ccccc1,/,69%,/,/,/,/
CN(CCCS(=O)(=O)[O-])c1ccc(/C=C/c2ccc3ccccc3[n+]2C)cc1,1%,?,5%,?,3%,-3
CC1(C(=O)NCc2ccc(Cl)cc2)Cn2c(ccc2-c2ccco2)C(=O)N1CCc1ccco1 (centres undefined),/,-16%,/,/,/,/
O=C(COC(=O)c1ccc(O)cc1O)c1ccc(Cl)cc1,-17%,45µM*,-2%,-3%,/,-2
O=C(Nc1ccccc1)c1ccc(CSc2cccc[n+]2[O-])cc1,/,-12%,/,/,/,/
CC(C)Nc1ncnc2c1CN(C1CCCNC1)C(=O)CN2C (centres undefined),/,4µM*,/,/,/,/
O=C(COC(=O)c1ccc2ncsc2c1)Nc1ncc(Cl)cc1Cl,8.9µM*,-27%,-6%,?,0%,-19
Cc1ccc(/C=C(\C#N)C(=O)Nc2ccc(Br)cc2)o1,/,5%,7%,41%,-16%,/
COc1ccc(C(=O)NCCn2cc(SCC(=O)Nc3ccc(C)cc3)c3ccccc32)cc1,-5%,-21%,-11%[60.1 µM],-24%,-1%,/
CCCCNC(=S)N/N=C/c1ccc(C#N)cc1,-98%,-17%,?,-97%,0%,-73*
CC(C)c1ccc(NS(=O)(=O)c2cc(Br)cc3c2N(C(=O)C2CC2)CC3)cc1,-21%,-6%,-7%,8%,18%,/
COc1ccc(-n2cccc2/C=C2\C(=N)N3N=C(C(C)C)SC3=NC2=O)cc1,-25%,-10%,-7%,40%,1%,1
CCOC(=O)c1ccc(NC(=O)CSCCC(=O)O)cc1,-5%,-4%,15%,-15%,-1%,-2
COc1ccc(S(=O)(=O)N2CCN(c3ccc(C)c(Cl)c3)CC2)c2ccccc12,/,70%,/,/,/,/
CCOc1ccc(CN2CCC3(Cc4ccccc4CNC3=O)C2)cc1 (centres undefined),/,-1%[6.33 µM],/,/,/,/
Cc1ccccc1OCC(=O)OCc1cc(=O)n2nc(-c3cccs3)sc2n1,-15%,-11%,-21%,?,?,/
COc1ccc(NC(=S)NC(=NS(=O)(=O)c2ccc(Cl)cc2)c2ccccc2)cc1,-19%,32µM*,-4%,-4%,/,4
COc1ccc2c3c(c(=O)oc2c1)C1O[C@](c2ccsc2)(Cc2cc(C#N)ccc21)O3,/,/,/,/,3.2µM*,/
O=C(/C=C/c1ccc(Br)o1)OCc1nc2ccsc2c(=O)[nH]1,0.79µM*,/,10µM*,10µM*,/,-67*
